Screening data (PubChem)
SNCA viab count: reduces viability of HEK-293 SNCA reporter cells; HEK-293-SNCA-luc viability, GF-AFC fluorescence, 24 h; hit rate 0.12% among 150,000; Potency, µM (doses to about 57.1 µM), for inactives: top-dose activity change, negative = cytotoxicity, usual class: cytotoxic; AID 1671193;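 note: potency is the fitted concentration of half-maximal effect; 0% = DMSO-treated cells and -100% = medium-only wells without cells; nearly all actives have a fitted effect of over 30% in size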
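Cytotoxicity counterscreen: after 24 h compound treatment of genome-edited SNCA-luciferase HEK-293 cells, live-cell protease substrate GF-AFC read by fluorescence after 30 min; activity scaled between DMSO (0%) and medium-only (-100%), curves Hill-fitted.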
IP6K1 inh: blocks human inositol hexakisphosphate kinase 1. Q92551. IP6K1 kinase, ADP-Glo luminescence, 2 h; active compounds read low. activity change, % (series mostly up to about 58 µM). hit rate 0.81% among 140,000. AID 1645851; in the data active = activity change below about -25%
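ADP-Glo luminescence measures ADP made by human IP6K1 during a 2 h RT reaction with ATP/IP6 (mix at 1.3 mM/130 uM); top library doses 57.5 and 19.1 uM final.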
GPT2 inhibitor: blocks human glutamate pyruvate transaminase 2 | hit rate 0.25% among 100,000 | Recombinant GPT2, coupled pyruvate oxidase/HRP Amplex Red fluorescence | Q8TD30 | Potency, µM (top dose mostly 57.7 µM), for inactives: at the highest dose activity change, negative = inhibition, most hits filed as inhibitors; note: potency is the fitted concentration of half-maximal effect; nearly all actives have a fitted effect of over 60% in size
Target sequence (Q8TD30 whole entry, looked up): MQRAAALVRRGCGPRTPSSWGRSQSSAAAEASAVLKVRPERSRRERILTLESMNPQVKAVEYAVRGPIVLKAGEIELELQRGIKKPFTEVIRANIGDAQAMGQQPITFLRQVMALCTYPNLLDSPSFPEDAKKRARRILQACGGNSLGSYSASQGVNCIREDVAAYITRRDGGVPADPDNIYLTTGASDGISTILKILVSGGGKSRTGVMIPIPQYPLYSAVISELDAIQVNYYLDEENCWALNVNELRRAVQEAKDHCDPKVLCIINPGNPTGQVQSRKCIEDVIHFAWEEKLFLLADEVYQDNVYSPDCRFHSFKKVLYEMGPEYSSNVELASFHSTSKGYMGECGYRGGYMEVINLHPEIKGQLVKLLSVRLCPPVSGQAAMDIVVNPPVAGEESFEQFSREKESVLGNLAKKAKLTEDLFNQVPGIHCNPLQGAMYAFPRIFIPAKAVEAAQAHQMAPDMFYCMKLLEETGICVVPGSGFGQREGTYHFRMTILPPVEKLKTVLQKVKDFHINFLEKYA
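Fluorescence read-out: pyruvate from GPT2 turnover coupled to pyruvate oxidase, HRP and Amplex Red (0.2mM ThPP, 0.2U/mL PO and HRP, 50uM Amplex final). Substrates 250uM a-KG, 2mM L-alanine; enzyme 10ng/uL; 30 min RT.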
SNCA expr inh: SNCA gene expression inhibition; Potency, µM (doses to about 57.2 µM), for inactives: at the highest dose activity change, negative = inhibition, actives largely listed as inhibitors; HEK-293 SNCA-luciferase knock-in, luminescence, 24 h; AID 1671194; hit rate 0.17% among 140,000;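 note: potency is the fitted concentration of half-maximal effect; plate controls were DMSO cells for no effect and cell-free wells for full effect; nearly all actives have a fitted effect of over 45% in size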
IP6K1 conf: human IP6K1 inhibition, confirmatory | shares compounds with IP6K1 inh | recombinant IP6K1 kinase, ADP-Glo luminescence, 2 h | Potency, µM (titrated, usually from 49 µM), for inactives: at the highest dose activity change, negative = inhibition, hits mostly inhibitors | hit rate 13% among 1,200; note: potency is the fitted concentration of half-maximal effect; nearly all actives have a fitted effect of over 65% in size
The depositor's hits bear a star; [ ] = dose if it differs, or a comment. The list is not random: actives were taken first. Their share in the collection is about 1.1%. Unless noted, calls come from the whole dose curve; as a rule, active = well fitted curve in the direction sought with a large enough effect; inconclusive = small, poorly fitted or top-dose-only effect, or another doubt; inactive = no such curve, though single readings can be large; an effect the other way counts as inactive or inconclusive. Unless noted, % is set by controls: 0 for no effect and ±100 for the full control effect.

CN1C(=O)CC[C@H]1c1cccnc1 was read as SNCA viab count -4%, IP6K1 inh -14, GPT2 inhibitor -1% and SNCA expr inh -3%.
For CN1CCC[C@@H]1c1cccnc1 the results were SNCA viab count 43%[23.9 µM], IP6K1 inh -31*, GPT2 inhibitor inactive, SNCA expr inh 27%[25.6 µM] and IP6K1 conf -8%.
`CCCCOc1ccccc1C1CC(=O)Nc2cc(OC)c(OC)cc21` (stereo unspecified) gave SNCA viab count -16%, IP6K1 inh -3 and SNCA expr inh -2%.
Screening CCCSc1ncc(Cl)c(C(=O)N(Cc2ccccc2)c2ccc(OC)cc2)n1 returned SNCA viab count 2%, IP6K1 inh 3 and SNCA expr inh inconclusive.
For COc1ccc(CNC(=O)c2nc(S(=O)(=O)Cc3ccccc3)ncc2Cl)cc1 the results were SNCA viab count 25µM*, IP6K1 inh -7 and SNCA expr inh inconclusive.
`COc1ccc(CCNC(=O)CS(=O)Cc2nc(-c3ccc(C)cc3)oc2C)c(OC)c1` (stereo unspecified) gave SNCA viab count -9%, IP6K1 inh -26*, SNCA expr inh -1% and IP6K1 conf -6%.
Fc1ccc(-c2noc(-c3nnn4c3COC(c3ccc(F)cc3)C4)n2)cc1 (stereo unspecified) was read as SNCA viab count -2%, IP6K1 inh 6, GPT2 inhibitor inactive and SNCA expr inh 11%.
Screening O=C(O)c1cc(-c2cncnc2)cc(S(=O)(=O)N2CCCCCC2)c1 returned SNCA viab count -9%, IP6K1 inh 0, GPT2 inhibitor 2% and SNCA expr inh 5%.
`COc1ccc(-c2cn3c(n2)sc2cc(C(=O)NCc4cccs4)ccc23)cc1` gave SNCA viab count -7%, IP6K1 inh -3 and SNCA expr inh 133%.
Screening COc1nccc(N2CCC(CC(=O)NCCN3CCCCC3)CC2)n1 returned SNCA viab count -12%, IP6K1 inh 20, GPT2 inhibitor inactive and SNCA expr inh 5%.
Screening O=C(Nc1cccc(F)c1)c1cnc2c(c1)N(C(=O)Cc1cccc(C(F)(F)F)c1)CCC2 returned SNCA viab count -12%, IP6K1 inh 10, GPT2 inhibitor -7% and SNCA expr inh 4%.
Screening COc1ccc(CCNC(=O)Cc2c(C)c3c(cc(C)c4c(C)c(C)oc43)oc2=O)cc1OC returned SNCA viab count 6%, IP6K1 inh -16 and SNCA expr inh 23%.
CCOc1ccccc1N1CC(c2nc3ccccc3n2CCCOc2ccc(OC)cc2)CC1=O (stereo unspecified) was read as SNCA viab count 3%, IP6K1 inh -27*, SNCA expr inh 0% and IP6K1 conf 6%.
Screening Oc1cccc(Nc2ncnc3sc4c(c23)CCCC4)c1 returned SNCA viab count -25%, IP6K1 inh -28*, SNCA expr inh 15% and IP6K1 conf inconclusive.
For CCCCNc1oc(-c2ccc(COc3ccc(OC)cc3)o2)nc1C#N the results were SNCA viab count 11%, IP6K1 inh -31*, SNCA expr inh 12% and IP6K1 conf -1%.
Cn1sc(=O)n(Cc2ccccc2)c1=O was read as SNCA viab count inconclusive, IP6K1 inh -83*, GPT2 inhibitor inconclusive and IP6K1 conf 18µM*.
O=C(NCc1ccccc1)c1nc(S(=O)(=O)Cc2ccccc2)ncc1Cl was read as SNCA viab count inconclusive, IP6K1 inh -5 and SNCA expr inh inconclusive.
Screening O=C(CN1CCCc2nc(C3CC3)ncc2C1=O)NCc1cccs1 returned SNCA viab count -3%, IP6K1 inh -4, GPT2 inhibitor -3% and SNCA expr inh -7%.
For CN(C)Cc1nnc(C2CC(NC(=O)c3ccccc3-c3ncn[nH]3)C2)n1C (stereo unspecified) the results were SNCA viab count 1%, IP6K1 inh -28*, GPT2 inhibitor inactive[11.5 µM], SNCA expr inh -15% and IP6K1 conf -10%.
For CN1CCc2c(sc3c2C(=O)NC(c2ccc(OC(=O)c4ccc(Cl)cc4)cc2)N3)C1 (stereo unspecified) the results were SNCA viab count 24%, IP6K1 inh -2 and SNCA expr inh -17%.
Cc1oc2c(c(C)cc3oc(=O)c(CC(=O)NCCc4ccccc4F)c(C)c32)c1C was read as SNCA viab count -1%, IP6K1 inh -27*, SNCA expr inh 17% and IP6K1 conf -12%.
Screening CCc1oc2ccccc2c1C(=O)c1cc(I)c(O)c(I)c1 returned SNCA viab count 62%[23.9 µM], IP6K1 inh -56*, GPT2 inhibitor 0%, SNCA expr inh -13%[25.6 µM] and IP6K1 conf 3.5µM*.
Screening Cc1ccccc1-c1[nH]nc2ncc(-c3cccc(O)c3)nc12 returned SNCA viab count -18%[87.6 µM], IP6K1 inh 4, GPT2 inhibitor 0%[88.5 µM] and SNCA expr inh -12%[87.6 µM].
Cc1oc(-c2ccccc2Cl)nc1CS(=O)CC(=O)N1CCN(c2cccc(C(F)(F)F)c2)CC1 (stereo unspecified) was read as SNCA viab count inconclusive, IP6K1 inh 11 and SNCA expr inh 13µM*.
`Cc1ccc(OCC(=O)Nc2ccccc2OCc2cc(=O)n3ccccc3n2)cc1C` gave SNCA viab count 10%, IP6K1 inh -27*, SNCA expr inh 29% and IP6K1 conf -4%.
For COc1cccc2c1cc1c(=O)n(CC(=O)NCc3ccc(C)o3)nc(C)n12 the results were SNCA viab count 8%, IP6K1 inh -30*, SNCA expr inh -7% and IP6K1 conf -4%.
Screening NC(=O)c1ccc(-c2ncc3cnc(-c4cccc(F)c4)cn23)cc1 returned SNCA viab count 2%[87.6 µM], IP6K1 inh -12, GPT2 inhibitor 2%[88.5 µM] and SNCA expr inh -7%[87.6 µM].
For CCN(CCCNC(=O)c1cc(Nc2ccc(OC)cc2OC)nc2ccccc12)c1cccc(C)c1 the results were SNCA viab count -4%, IP6K1 inh -36*, SNCA expr inh 3% and IP6K1 conf -2%.
Screening Cc1cccc(C(=O)n2nc(-c3cccnc3)nc2NCc2ccccc2)c1 returned SNCA viab count 1%, IP6K1 inh -30*, SNCA expr inh 18% and IP6K1 conf inconclusive.
For COC(=O)c1c(SCC(=O)Nc2cc(C)cc(C)c2)[nH]c2ccccc2c1=O the results were SNCA viab count -11%, IP6K1 inh -47*, SNCA expr inh -21% and IP6K1 conf inconclusive.
For CC[C@@H]1C(=O)N(C)c2cnc(Nc3ccc(C(=O)NC4CCN(C)CC4)cc3OC)nc2N1C1CCCC1 the results were SNCA viab count inconclusive, GPT2 inhibitor inactive, SNCA expr inh -4% and IP6K1 conf 18%.
Screening Cc1ccc(-c2csc(=Nc3ccc(F)cc3)n2Cc2ccc3c(c2)OCO3)cc1C returned SNCA viab count 26%, IP6K1 inh -36*, SNCA expr inh 80% and IP6K1 conf -5%.
